Inconclusive results are not listed. Active and inactive are the calls of the source. The call rests on the fitted dose curve; in most records, active means well fitted inhibition curve with a large enough effect; inconclusive means small, poorly fitted or top-dose-only effect; inactive means no such curve, though single readings can be large or run the other way.
Experiment: Acumen qHTS Assay for Inhibitors of the mTORC1 Signaling Pathway in MEF (Tsc2-/-, p53-/-) Cells: Hit Validation; further: nearly all actives have a fitted effect of over 65% in size
Settings: Acumen imaging; activity change, negative = inhibition: at 37.3 µM (top of the series)
Excerpt: The mammalian target of rapamycin (mTOR) is an intracellular serine/threonine kinase Aberrant regulation of mTOR signaling plays a causative role in a number of human diseases, including cancer, benign tumors such as lymphangioleiomyomatosis (LAM) and Tuberous Sclerosis Complex (TSC), and metabolic diseases such as diabetes and obesity. This project aims to identify inhibitors of ribosomal protein S6 (rpS6) phosphorylation. The phosphorylation of rpS6 is a key event downstream of mTOR activation. The assay uses a phospho-specific antibody of phospho-rpS6 to detect inhibitors of mTOR activation. Mutations in the Tsc1 and Tsc2 genes are the underlying genetic lesions responsible for TSC, causing constitutive activation of the mTORC1 pathway and leading to profound effects on cell metabolism. Aberrant metabolism in cancer has recently received significant attention as a target to develop therapeutic agents in the treatment of cancer.1 As Tsc2-/- cells have lost the ability to respond to energy and growth factor deprivation, these cells are unable to properly down regulate cellular biosynthetic processes in response to metabolic stress, and are thus extremely sensitive to glucose deprivation-induced death.2 A central goal of this project is to explore the unique cell survival and metabolic properties of cells with Tsc1 or Tsc2 by screening for compounds that selectively target the Tsc2-/- MEFs by screening both Tsc2-/- and WT MEF cell lines. We hope to better understand these aspects of TSC physiology in order to exploit them for therapeutic benefit.
NIH Molecular Libraries Probe Production Centers Network [MLPCN]
NIH Chemical Genomics Center [NCGC]
Assay Submitter (PI): Blenis, John; Harvard University
For quantitative high throughput analysis of mTORC1 signaling, we developed a cell-based assay for immuno-fluorescence based detection of rpS6 phosphorylation on the Acumen Explorer that will be used a platform for the primary small molecule screen. Mouse embryonic fibroblasts (MEFs) are cultured in 1536-well plates using DMEM + 10% FBS. Twenty-four hrs after plating, test compounds (solubilized in DMSO) are delivered and incubated with the cells for 24 hrs at 37 degree Celsius. Following the incubation, media with compound is aspirated and the cells are fixed in 4% paraformaldehyde (PFA) containing PBS + 0.2% TX-100. Next, PFA is aspirated, cells are washed two times with PBS plus 0.2% TX-100 and the cells are blocked for 1 hr at room temperature (blocking buffer: LiCOR Blocking Buffer plus 0.2% TX-100). This is followed by aspiration and staining with Alexa-488 conjugated-phospho-rpS6 Ser235/236 antibody for 2 hours at room temperature (Cell Signaling Technology # 4803, 1:50 dilution in blocking buffer). Cells are washed two times with PBS plus 0.2% TX-100, and stained with 10 uM propidium iodide (PI) for 20-25 minutes for cell number measurement (1:500 dilution of Hoescht staining is also added for IN Cell imaging). The plates are scanned on the Acumen Explorer laser scanning instrument (TTP Labtech) using the 488nm laser for simultaneous excitation of the Alexa-488 and PI. […] Fluorescence emission from the PI stain is selected using a 575-640 nm band pass filter. The normalized phospho-S6 staining is calculated as the ratio of the integrated Alexa 488 intensity divided by the integrated PI intensity for the single concentration rapamycin control (7.5 nM) and DMSO columns. […] Inhibition of the pathway is defined based on the normalized phospho-S6 intensity in rapamycin treated cells. Active cells are defined as those with a normalized phospho-S6 staining above this threshold, and each treatment is reported as the % positive cells in the well, where thresholds are defined by selecting wells with the highest and lowest signal and differentiating between the % non-active and % active populations. In addition to the pathway specific phospho-S6 endpoint, the number of PI stained cells from the Acumen is recorded as a measure of cell viability. […]
Potency means the concentration at half of the fitted maximal effect.

Structure (SMILES)	activity change, negative = inhibition [%]	Potency
O=C(NCCc1ccc(Cl)cc1)C(=O)NCC(c1cccs1)S(=O)(=O)c1cccs1 (configuration not stated)	-3.28	–
COc1ccccc1N=c1scc(-c2ccc(S(=O)(=O)N3CCCC3)cc2)n1C	–	5.85 µM (active)
COc1ccc(S(=O)(=O)NCCc2sc3nc(-c4ccc(C)cc4)nn3c2C)cc1F	–	7.36 µM (active)
CCOc1ccc(/C=C/c2nc(C#N)c(NCc3ccccc3)o2)cc1	–	1.04 µM (active)
Cc1ccc(-n2c(/C=C/c3ccc(Br)s3)nc3ccccc3c2=O)cc1C	-10.2	–
CCCCOc1ccc(CN2C(=O)C(=O)c3cc(C)ccc32)cc1OC	–	0.261 µM (active)
COc1ccc(N2CCN(C(=O)C3CCCN(S(=O)(=O)c4ccc5c(c4)CCCN5C(C)=O)C3)CC2)cc1 (configuration not stated)	–	16.5 µM (active)
CCN(CC)C(=O)c1ccc(NC(=O)CCn2nc(-c3ccc(C)cc3)c3ccccc3c2=O)cc1	-9.62	–
CN[C@@H]1C[C@@]2(C)O[C@@H]([C@@H]1OC)n1c3ccccc3c3c4c(c5c6ccccc6n2c5c31)C(=O)NC4	–	0.0163 µM (active)
Cc1cccc(N(CC(=O)NCCSc2ccc(Cl)cc2)S(=O)(=O)c2ccccc2)c1C	–	13.1 µM (active)
NC(N)=NC(=O)c1nc(Cl)c(N)nc1N	57.9	–
Cc1oc(-c2ccc(Cl)cc2)nc1CN1CCC(C(=O)NCCCN2CCN(c3cccc(Cl)c3)CC2)CC1	–	5.85 µM (active)
COc1ccc2nc(NC(=O)c3nc(S(=O)(=O)Cc4cccc(C)c4)ncc3Cl)sc2c1	–	2.07 µM (active)
CCOc1ccc(CN(CCc2ccc3c(c2)OCO3)Cc2ccc(C)cc2)cc1	-0.408	–
O=C(c1ccccc1)c1ccc2nc(N3CCN(c4ccc(F)cc4)CC3)c3nncn3c2c1	–	18.5 µM (active)
COc1ccc(C(=O)Nc2ccc3c(c2)N(C)C(=O)c2ccccc2S3)cc1OC	–	10.4 µM (active)
Cc1ccccc1-c1nc(CN2C(=O)CN=C(c3ccccc3)c3ccccc32)c(C)o1	-13.1	–

Reference: PubChem BioAssay AID651784 (National Center for Advancing Translational Sciences (NCATS), 2012)
